Data on 59 compounds can be found in PubChem BioAssay AID1063 (University of Pittsburgh Molecular Library Screening Center, 2008).

The whole screen tested about 200,000 compounds, of which about 18,000 (9%) were called active. The sample as a whole holds a higher share of actives than the screen did. A number with no mark means an inactive call. Rule as the data show it: active = inhibition above about 50%; inactive = the rest.

This test in a line: antileishmanial activity against promastigotes – primary screen (AID 1063).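 Also: promastigotes grown with compound for 44 hours at 28 °C.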 The note with it: Leishmania major promastigotes, resazurin fluorescence viability; at 10 µM; active compounds read high.
In the case of `CC(C)(C)C(=O)NC(NC(=S)Nc1ccc(S(N)(=O)=O)cc1)C(Cl)(Cl)Cl` (centres undefined), the inhibition was 2.02%.

As for `N#Cc1c(NC(=O)C2CCCO2)sc2c1CCCCC2` (centres undefined), the inhibition is 0.81%.

`Cc1cccc(S(=O)(=O)CC(=O)Nc2nc(-c3ccccc3)cs2)c1`: the inhibition was 98.6% (active).

Turning to `NC(=O)C1=C[C@H](c2csc3ccccc23)C[C@H](OCc2ccc(CO)cc2)O1`, the inhibition was 14.5%.

In the case of `CCN(CC)S(=O)(=O)c1ccc(Cl)c(C(=O)NC(C)C(c2cccs2)N2CCCC2)c1` (centres undefined), the inhibition was 10.7%.

As to `CCOC(=O)C1=C(CN2CCc3ccccc32)NC(=O)NC1c1ccc(Cl)cc1` (centres undefined), the inhibition is 55.5% (active).

With `COc1ccc(NC(=O)CCN2CCCC2)c(OC)c1`, the inhibition is -0.8%.

For the compound `CCCCN(C(=O)/C=C/c1ccco1)c1c(N)n(CC(C)C)c(=O)[nH]c1=O`, the inhibition was -4.4%.

Take `COc1cc2c(cc1OC)C(C(C)C)=NC(C)(C)C2`: the inhibition was -1.29%.

On to `O=C(Nc1cccnc1)c1ccc(Cl)cc1[N+](=O)[O-]`, for which the inhibition was 2.3%.

`COC(=O)c1ccc(NC(=S)NN2CCOCC2)cc1`: the inhibition was -9.83%.

For the compound `CC1CCCCN1S(=O)(=O)c1ccc(C(=O)Nc2nnc(-c3cccs3)o2)cc1` (centres undefined), the inhibition is 99.6% (active).

Take `C=CCNc1nnc(C)c2ccccc12`: the inhibition was 8%.

Regarding `Clc1ccccc1-c1cc(COc2ccc3ccccc3c2)no1`, the inhibition was -8.15%.

Regarding `CCN1CN(Cc2ccccc2)CNC1=S`, the inhibition is -5.52%.

In the case of `CC(C)c1nc(-c2ccccn2)no1`, the inhibition is -3.52%.

For the compound `O=C(CCCN1C(=O)/C(=C\c2ccco2)SC1=S)Nc1cccc2ccccc12`, the inhibition was 30.1%.

Turning to `Cc1cc(N2CCN(S(=O)(=O)c3ccc(C)c(C)c3)CC2)c2ccccc2n1`, the inhibition is 98.6% (active).

`O=C(CSc1nc2ccccc2[nH]1)N/N=C/C=C\c1ccccc1[N+](=O)[O-]`: the inhibition is 40.1%.

Regarding `c1nnc2c3c4c(sc3ncn12)CCC4`, the inhibition is -5.73%.

`S=c1[nH]nc(/C=C/c2ccccc2)o1`: the inhibition is -11.6%.

`CCCNC(=O)c1ccc(Cl)c(Cl)c1`: the inhibition is -4.03%.

`COCn1c(COc2ccccc2)nc2ccccc21`: the inhibition was 1.65%.

For `CCOC(=O)N1CCN(C(=O)c2ccccc2N(Cc2ccccc2)S(=O)(=O)c2ccc(OC)cc2)CC1`, the inhibition was 43.4%.

Take `Cc1cccc(C(=O)NCCCN2CCCC2=O)c1`: the inhibition is -4.51%.

As to `O=C(NCCCN1CCOCC1)c1cc2c(s1)CCC2`, the inhibition is 79% (active).

For `CCS(=O)(=O)c1ccc(O)c(NC(=O)COc2ccc(Cl)cc2)c1`, the inhibition is -12.8%.

As to `O=C(c1ccccc1)N1CCN(C(=O)N2CCCCC2)CC1`, the inhibition was 27.4%.

In the case of `Cc1cccc(NC(=S)Nc2ccc3cn[nH]c3c2)c1`, the inhibition was 5.93%.

Consider `CCOc1ccc(C(=O)Nc2cccc(-c3ccc4nncn4n3)c2)cc1`, for which the inhibition was -2.57%.

As to `COC(=O)c1cccc([N+](=O)[O-])c1CS(=O)(=O)c1ccc(C)cc1`, the inhibition is -1.5%.

Regarding `CSCCC(NC(=O)c1ccc(=O)n(C)n1)c1nc2ccccc2[nH]1` (centres undefined), the inhibition is -5.06%.

`COCCn1c(C)cc(C(=O)CSc2ncnc3sc4c(c23)CCC4)c1C`: the inhibition is -5.34%.

For `COc1cccc(-c2nnc(NC(=O)c3ccc(S(=O)(=O)N(CC(C)C)CC(C)C)cc3)o2)c1`, the inhibition was 100% (active).

For the compound `CCOc1ccc(CN2CCCN(C)CC2)cc1`, the inhibition was 54.1% (active).

For `CCC(=O)Nc1cc(C(F)(F)F)ccc1N1CCCC1`, the inhibition was -2.29%.

For `CC(C)(C)SCCNC(=O)c1cccc([N+](=O)[O-])c1`, the inhibition is 45.2%.

Regarding `COC(=O)/C(NC(C)=O)=C(\C)c1ccc(Cl)cc1`, the inhibition is 0.11%.

Turning to `Cc1cccc(N=C2NN=C(c3c[nH]c4ccccc34)CS2)c1`, the inhibition is 64.9% (active).

Regarding `Nn1c(SCC(=O)Nc2nccs2)nncc1=O`, the inhibition is -3.46%.

On to `Cc1ccc(C)c(Cn2nnc3c(=O)[nH]c(C(=O)Nc4ccc(F)cc4)nc32)c1`, for which the inhibition is 39%.

In the case of `Cn1c(-c2sccc2OCc2cccc(C(F)(F)F)c2)n[nH]c1=S`, the inhibition was 14.1%.

Consider `Cc1ccc(OCCCn2c(=O)oc3ccccc32)cc1`, for which the inhibition was -3.5%.

With `Cc1ccc(Nc2c(F)c(F)c(F)c(F)c2C(=O)O)c(C)c1`, the inhibition was -6.66%.

For the compound `O=C(NNS(=O)(=O)c1ccc(Cl)cc1)C1CCN(Cc2ccccc2)CC1`, the inhibition was 95.9% (active).

For `COc1ccc(OCCCON2C(=O)c3ccccc3C2=O)cc1`, the inhibition is -2.83%.

`CCOc1ccc(CN2CCN(Cc3ccon3)CC2CCO)cc1` (centres undefined): the inhibition is -5.47%.

Turning to `CCc1c(O)nc(SCC(=O)N2CCCCC2)n(-c2ccccc2C)c1=O`, the inhibition is 1%.

Take `Cc1cc(NC(=O)CSc2nccn2-c2ccc([N+](=O)[O-])cc2)no1`: the inhibition was -2.13%.

Take `COC(=O)c1onc(-c2c(OC)cc(OC)cc2OC)c1C(=O)OC`: the inhibition is -8.2%.

For the compound `CNC(=O)c1[nH]cnc1C(=O)N[C@@H](CC(C)C)C(=O)OC(C)(C)C`, the inhibition was -2.24%.

In the case of `CCOC(=O)c1ccc[n+](CC(=O)Nc2ccccc2OC(F)F)c1`, the inhibition was 1.13%.

`O=C(NCc1cccnc1)c1nc(-c2cccs2)no1`: the inhibition was 4.89%.

Consider `OC(COCCC12CC3CC(CC(C3)C1)C2)CN1CCCCC1` (centres undefined), for which the inhibition is 92.4% (active).

With `CCOC(=O)C1=C(C)N=c2s/c(=C\C(=O)OC)c(=O)n2C1c1ccc(OC)cc1` (centres undefined), the inhibition was 18.8%.

On to `O=C(N/N=C/c1ccc2c(c1)OCO2)C(=O)N1CCCC1`, for which the inhibition is -3.67%.

In the case of `O=C(Nc1cccc(-c2nc3ncccc3o2)c1)c1ccco1`, the inhibition was 100% (active).

As to `CC1CC1C(=O)OCC(=O)c1c(N)n(C)c(=O)n(C)c1=O` (centres undefined), the inhibition is -4.6%.

Take `CCc1ccccc1N1C(=O)C2C3CC(=O)C(c4ccccc43)C2C1=O` (centres undefined): the inhibition was 7.01%.
